Experimental data from PubChem BioAssay (EPA / NIEHS).
Calls of active or inactive are those of the source. Rule for the calls: active = hit-call score of the fitted dose curve at least 0.9, where 1 is the maximum; inactive = score below 0.9.

Experiment: CCTE_Shafer_MEA_acute_cross_correlation_area: CCTE's Neural Acute Assay for Area of Cross Correlation, Shafer Lab (AID 2284024);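 note: curves fitted for loss of cross-correlation area so actives lower synchrony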
Procedure: CCTE_Shafer_MEA_acute assay is conducted using Axion Biosystems 48 well microelectrode array (MEA) plates and Maestro recording system. Each well of the MEA plate contains a grid of 16 microelectrodes embedded in the culture surface. Electrically active cells, such as neurons, can be cultured over the electrodes, and electrical activity in these cells can be recorded extracellularly. The spontaneous firing of neurons is captured from each electrode on a microsecond timescale providing both temporally and spatially precise data. […] The CCTE_Shafer_MEA_acute assay uses primary cultures of rat cortical neurons. As these cultures mature over time, neural networks develop functional activity and form cohesive networks in which electrical activity can be highly coordinated. Baseline 40-minute recordings are made on days post-plating 13 or 15, followed by a secondary 40-minute recording after chemical exposure.CCTE_Shafer_MEA_acute_cross_correlation_area is a component of the CCTE_Shafer_MEA_acute assay. It measures the area under the well-wide pooled inter-electrode cross-correlation of action potential firing (not normalized to auto-correlations) within a window centered around 0 for the phase lag during a recording in a microelectrode array (MEA) using Axion Biosystems Maestro 768 channel amplifier with the AxIS adaptive spike detector. The recordings before and after chemical treatment are used to calculate a percent change in the cross correlation area in each well.Data from the assay component CCTE_Shafer_MEA_acute_cross_correlation_area was analyzed into 1 assay endpoint. This assay endpoint, CCTE_Shafer_MEA_acute_cross_correlation_area, was analyzed in the negative analysis fitting direction relative to DMSO as the negative control and baseline of activity. Using a type of functional reporter, gain or loss-of-signal activity can be used to understand electrical activity.
Spontaneous activity in the cortical cultures was recorded using an Axion Biosystems Maestro 768 channel amplifier and Axion Integrated Studios (AxIS) v1.8 (or later) software. The amplifier recorded from all channels simultaneously (gain = 1200 x; sampling rate = 12.5 kHz/channel): raw signals were filtered with a Butterworth band-pass filter (300-5000 Hz), which filters out slower local field potentials leaving only fast potentials, i.e., "spikes", arising from extracellular currents associated with action potentials (Pine 2006; Wheeler and Nam 2011). On-line spike detection of filtered signals was conducted with the AxIS adaptive spike detector, using a threshold of 8x the root mean squared (rms) noise on each channel. Any electrodes with rms noise levels greater than 5 uV were grounded (e.g., no data were recorded). Once grounded, an electrode was grounded for the duration of the experiment. All recordings were conducted at 37 C. Wells were deemed usable if on the day of the exposure >/= 10 electrodes were active (defined as >/= 5 spikes/min). On DIV 13 or 15, a minimum of three wells from one cortical culture preparation were treated with each compound (0.03-40 uM). Prior to recording baseline activity, each mwMEA plate was placed in the Maestro at 37 C and allowed to sit for 20 min while firing rates stabilized. Baseline activity (40 min) was recorded before the addition of each compound. An additional 40 min of spontaneous activity was recorded in the presence of each compound. Changes in network parameters relative to baseline were assessed following compound treatment.

Row | Structure (SMILES) | outcome | AC50
1 | CCCCCCc1ccc(O)cc1O | inactive | 
2 | O=C(O)CCN(C1(C(=O)NO)CCCC1)S(=O)(=O)c1ccc(Oc2ccc(F)cc2)cc1 | inactive | 
3 | O=P(OC(CCl)CCl)(OC(CCl)CCl)OC(CCl)CCl | inactive | 
4 | CCCCCCCCCCCCc1ccccc1 | inactive | 
5 | Cn1c(=O)c2c(ncn2C)n(C)c1=O | inactive | 
6 | Cn1cnc([N+](=O)[O-])c1Sc1ncnc2nc[nH]c12 | inactive | 
7 | On1ccccc1=S | inactive | 
8 | Cc1[nH]cnc1C[C@H]1CCc2c(C)c3ccccc3n2C1=O | inactive | 
9 | CC[C@H]1OC(=O)[C@H](C)[C@@H](O[C@H]2C[C@@](C)(OC)[C@@H](O)[C@H](C)O2)[C@H](C)[C@@H](O[C@@H]2O[C@H](C)C[C@H](N(C)C)[C@H]2O)[C@](C)(O)C[C@@H](C)C(=O)[C@H](C)[C@@H](O)[C@]1(C)O | inactive | 
10 | O=C(O)c1cc(N=Nc2ccc(S(=O)(=O)Nc3ccccn3)cc2)ccc1O | inactive | 
11 | COc1ccc2sc(C(=O)Nc3nnn[nH]3)c(OC(C)C)c2c1 | inactive | 
12 | CC[C@H]1CC[C@H](NCc2cc3c(cc2OC)[C@H]2C[C@H]2C(=O)N3C)[C@H](c2ccccc2)N1 | inactive | 
13 | CCCN(C1CCN(C(=O)C2CCNCC2)CC1)[C@@H]1CCc2ccc(OC)cc2C1 | inactive | 
14 | CCC(C)(C)C(=O)O[C@H]1C[C@@H](C)C=C2C=C[C@H](C)[C@H](CC[C@@H]3C[C@@H](O)CC(=O)O3)[C@H]21 | inactive | 
15 | CC(C)=CCCC(C)=CC=O | inactive | 
16 | CCCCC(CC)COC(=O)CCCCCCCCC(=O)OCC(CC)CCCC (stereo not drawn) | inactive | 
17 | CCOC(=O)c1ccc(C2CCC(NC[C@H](O)COc3ccc(O)c(NS(C)(=O)=O)c3)CC2)cc1 (stereo partly drawn) | inactive | 
18 | COc1cccc(-c2ccc(/C=C\CN3CCCCCC3)cc2Cl)c1 |  | 3.7 µM (active)
